Compound activity from PubChem BioAssay.
SARS PLP yeast – qHTS of Yeast-based Assay for SARS-CoV PLP. S. cerevisiae expressing SARS-CoV PLpro, growth rescue. Potency, µM (doses to about 32.9 µM), without a hit: top-dose activity, positive = growth rescue, actives largely listed as activators. 0.19% of 330,000 active. AID 485353, 2010; calls by dose curve; also: potency is read from the fitted curve at half-maximal effect; 0% is about no effect; nearly all actives have a fitted effect of over 55% in size
HCV inhibitor – qHTS Assay for Inhibitors of Hepatitis C Virus (HCV) | Huh7.5.1 HCVcc-Cre infection, luciferase reporter, 44 h | Potency, µM (titrated, usually from 41.8 µM), inactives show at the top dose activity change, negative = inhibition, usual class: inhibitors | 3.4% of 340,000 active | AID 651820, 2012; active = well fitted inhibition curve with a large enough effect; inconclusive = small, poorly fitted or top-dose-only effect, or another doubt; inactive = no such curve, though single readings can be large or run the other way; also: potency is read from the fitted curve at half-maximal effect; % is scaled to controls: 0 for no effect and ±100 for the full control effect
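Infectious HCV cell culture screen: compound-treated cells (1,000/well, pre-plated 4 h) are infected with HCVcc-Cre at roughly 0.5 moi and grown 44 h. Infection is quantified by luciferase signal after 15 min substrate incubation at room temperature.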
Marburg entry inh – qHTS for inhibitors of binding or entry into cells for Marburg Virus. Marburg virus pseudotyped entry inhibition, cell reporter. Potency, µM (top dose mostly 37.8 µM), for inactives: at the highest dose activity change, negative = inhibition, hits mostly inhibitors. 1.8% of 300,000 active. AID 540276, 2011; calls by dose curve; tested in HEK293 cells; also: potency is read from the fitted curve at half-maximal effect; % is scaled to controls: 0 for no effect and ±100 for the full control effect
LASV entry inh – qHTS for Inhibitors of binding or entry into cells for Lassa Virus | Lassa virus pseudotype entry inhibition, cell reporter | 1.2% of 300,000 active | Potency, µM (highest dose often 37.9 µM), for the others: at the top dose activity change, negative = inhibition, actives largely listed as inhibitors; calls by dose curve; tested in HEK293 cells; also: potency is read from the fitted curve at half-maximal effect; % is scaled to controls: 0 for no effect and ±100 for the full control effect; nearly all actives have a fitted effect of over 50% in size
FMDV antiviral – High Throughput Screening for Foot and Mouth Disease Virus Antivirals | FMDV antiviral cell-based qHTS | 1.2% of 410,000 active | AID 1159524, 2015 | Potency, µM (titrated, usually from 57.9 µM), inactives show at the top dose activity change, negative = inhibition, usual class: inhibitors; calls by dose curve; tested in HEK293T cells; also: read-out not given here; potency is read from the fitted curve at half-maximal effect; % is scaled to controls: 0 for no effect and ±100 for the full control effect; nearly all actives have a fitted effect of over 45% in size
HCMV inh – qHTS Assay for inhibitors of the human cytomegalovirus (HCMV). HFF cells, HCMV-luciferase reporter, 72 h; hits give low values. AID 1259415, 2018. 4.5% of 410,000 active. activity change, negative = inhibition, % at 57.5 µM; in the data active = activity change below about -60%; inconclusive = no clear call, values can overlap the other calls; inactive = above about -39%; also: % is scaled to controls: 0 for no effect and ±100 for the full control effect
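HFF cells seeded 16 h at 37C, treated with compounds, infected with luciferase-reporter HCMV at MOI 1 PFU/cell; luciferase read at 72 h post infection, normalized to buffer-only and Salinomycin controls.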
The depositor's hits bear a star; ? = inconclusive; / = not tested or not shown; + = active, no number; ! = not active in a repeat; [ ] = remark or other dose. This is a sample that favours compounds with a hit; in the whole collection about 8% have one here.

SMILES	SARS PLP yeast	HCV inhibitor	Marburg entry inh	LASV entry inh	FMDV antiviral	HCMV inh
Cc1ccc2c(c1)cc(C(=O)NCc1ccccc1)n2C	4%	8%	0.63µM*	?	8%	-71*
CC(C)c1ccc(Nc2nc(NCc3ccco3)nc(N3CCOCC3)n2)cc1	-23%	10µM*	?	?	-12%	15
CN1CCN(c2ccc(Cl)cc2NC(=O)/C=C/c2cccc(F)c2)CC1	-1%	?	5µM*	-15%[46.1 µM]	0%	26
O=C(Nc1c(-c2ccccc2)nc2ccccn12)c1ccccc1F	0%	6%	?	-9%[46.1 µM]	-9%	-64*!
COC(=O)c1cc2oc3ccccc3c2n1CC(=O)Nc1ccccc1OC	4%	19%	-12%	-20%	6%	108
[O-][N+]1=c2ccc(Nc3ccccc3)cc2=NC12CCCCC2	-26%	?	2.2µM*	?	-8%	?
Cc1ccccc1OCCn1cnc2c(N)ncnc21	26%	13%	11%	30%	6%	-12
COc1cc(C(=O)Oc2cccc(Nc3ncnc4ccccc34)c2)cc(OC)c1OC	-19%	25µM*	?	?	/	-70*
C/C=C/c1ccc(OCC(O)CNCCc2ccc(OC)cc2)c(OC)c1 (stereo not given)	1%	?	/	/	-27%	?
CCC(CO)Oc1cc(NC(=O)c2cccc([N+](=O)[O-])c2)c2ncn(C(C)C)c2c1 (stereo not given)	-4%	2.8µM*	/	/	-22%	-13
COc1cc(-c2cc(=O)c3c(O)cc(O)cc3o2)ccc1O	-1%	13µM*	/	/	45%	/
O=Nc1c2cc3ccccc3[nH]c-2c2ccccc12	/	?	?	?	-22%	65
CC(C)CC(NC(=O)NC(CCC(=O)O)C(=O)O)C(=O)O (stereo not given)	/	/	/	/	-7%	/
C[C@H]1CC[C@H]2C(=O)N(Cc3cccc([N+](=O)[O-])c3)C[C@H](O)CN2[C@H]1c1cccc(Br)c1	/	/	-16%[14.2 µM]	?	/	/
O=C(NC1CCCCC1)N1CCN(c2nc(-c3ccccc3)cs2)CC1	0%	10µM*	?	-19%	?	?
Fc1ccc(NC(=S)Nc2cccc3ccccc23)cc1	-5%	-24%	/	/	0%	6
COc1ccc(OC)c(-n2c(=S)[nH]c3cc(C(=O)N4CCN(c5ccccc5)CC4)ccc3c2=O)c1	2%	20%	0%	-14%	-10%	-27
COc1ccccc1-c1nc(SCC(=O)N(C)c2ccccc2)c2c(=O)n(C)c(=O)n(C)c2n1	0%	6.3µM*	0%[46.1 µM]	-5%	-26%	9
c1ccc(OCCNc2nc(NCC3CC3)nc3ccsc23)cc1	/	/	/	/	?	-39
O=c1oc2ccccc2c(N2CCN(c3ccccc3F)CC2)c1CN1CCCC1	/	/	?	?	-3%	-14
O=C(Nc1cccc(NC(=O)c2ccc(Cl)cc2Cl)c1)c1cccnc1	1%	32µM*	?	/	?	20
O=C(CN1CCCC1c1cccs1)Nc1cccc(S(=O)(=O)N2CCCC2)c1 (stereo not given)	2%[6.58 µM]	10µM*	/	/	-25%	-33
CC(C)CN(C(=O)COC(=O)C12CC3CC(CC(C3)C1)C2)c1c(N)n(Cc2ccccc2)c(=O)[nH]c1=O	-5%	16µM*	-1%[46.1 µM]	4%	-18%	-84*
COc1ccc(CNC(=O)/C=C\c2ccc3[nH]cc(CCN(C)C)c3c2)cc1	/	/	35µM*	/	17%	/
COC(=O)c1c(NC(=O)c2cc3nc(-c4ccc(Br)cc4)cc(C(F)(F)F)n3n2)sc2c1CCCC2	/	/	/	-2%[46.1 µM]	7%	17
SMILES	SARS PLP yeast	HCV inhibitor	Marburg entry inh	LASV entry inh	FMDV antiviral	HCMV inh
O=[N+]([O-])c1cc(S(=O)(=O)NCc2ccco2)ccc1NN=Cc1ccccn1	/	/	/	/	/	40
O=C(Nc1ccc(Cl)c(S(=O)(=O)N2CCCCC2)c1)c1cccnc1	-3%	14µM*	/	/	0%	0
Cc1cc(C(=O)CSc2nc3ccccc3o2)c(C)n1CC1CCCO1 (stereo not given)	-3%	?	?	?	?	-70*
CN(NS(=O)(=O)c1ccc(Br)cc1)c1nc(C(F)(F)F)nc2ccccc12	-2%	-15%	?	?	-28%	-64*
CCOc1ccccc1CNC(=O)c1cc2oc3ccccc3c2n1CC	-1%	?	3.3µM*	5.2µM*	-14%	-70*
Cc1ccc(S(=O)(=O)N(CC(O)CN2CCOCC2)c2cccc([N+](=O)[O-])c2)cc1 (stereo not given)	-1%	16%	?	2%[46.1 µM]	14%	-35
O=C(NCCO)c1cccc2c1C(=O)c1ccccc1-2	-4%	17%	7%	4%	-12%	-30
Cc1cccc(OCC(=O)NC(Cc2ccccc2)C(=O)O)c1 (stereo not given)	10%	11%	3%	-7%	-19%	-26
CC(=O)c1ccc(N2CCN(c3nc4c(S(=O)(=O)c5ccc(C)c(C)c5)nnn4c4ccc(Cl)cc34)CC2)cc1	/	/	5%[46.1 µM]	/	0%	23
CCOC(=O)c1sc(NC(=O)c2cccc(S(=O)(=O)N3c4ccccc4CC3C)c2)cc1C (stereo not given)	-9%	4µM*	?	?	0%	13
Cc1ccccc1OCC(=O)Nc1ccccc1C(=O)OCc1cc(=O)n2c(C)csc2n1	/	/	/	10%[46.1 µM]	?	-75*
COc1ccc(Nc2nc(N)nc(CN3CCc4ccccc4C3)n2)cc1	-1%	-8%	/	/	-25%	-36
COCCn1c(C)cc(C2=NNC(=Nc3ccc(Cl)cc3Cl)SC2)c1C	1%	-12%	?	-15%	5%	-21
Cc1c(C(=O)Nc2ccc3c(c2)OCO3)sc2nc(-c3ccccc3)cn12	6%	4µM*	-14%	?	-30%	-37
CCC(C(=O)NCc1ccc(OC)c(OC)c1)n1nc(C)c2c(C)n(-c3ccc(C)cc3)nc2c1=O (stereo not given)	/	/	/	?	?	-74*
Cc1ccc(CSc2nc3ccncc3[nH]2)cc1	-20%	-7%	/	/	10µM*	97
O=C(CSc1c2c(nc3ccccc13)CCCC2)NCc1ccco1	-4%	?	9%	22%	-21%	-35
COc1cc(C#Cc2c(-c3cncn3C)n(C)c3ccc(-c4cnc(N5CCOCC5)nc4)cc23)cc(OC)c1	-1%	15%	/	/	20%	47
CN1C(=O)[C@H](Cc2ccc([N+](=O)[O-])cc2)NC1=S	5%	1%	0%[46.1 µM]	?	5%	-72*
O=C(Nc1ccc(Cn2cccn2)cc1)c1ccc(COc2cccc(Br)c2)cc1	1%	10µM*	0.56µM*	5.6µM*	-21%	59
Cc1cccc(NC(=O)c2nc(S(C)(=O)=O)ncc2Cl)c1	/	/	/	?	25µM*	-108*
COC(=O)[C@H](CCCN=C(N)N)NC(=O)CCCc1c(-c2ccccc2)[nH]c2c(F)cc(F)cc12	/	/	/	/	-17%	/
O=C1C=CC(=O)c2c(O)cccc21	/	/	/	/	1%	/
